# Measured values taken from the supplement of paper PMC3334620.
# Over roughly 33,000 sequences, “E-score (-0.5 to 0.5)” has its median near -0.035; the highest 2% begin near 0.35. The sample as a whole holds a higher share of the highest values than the screen did.
# Target: T1, Pdr3 (UniProt P33200)
# T1 sequence: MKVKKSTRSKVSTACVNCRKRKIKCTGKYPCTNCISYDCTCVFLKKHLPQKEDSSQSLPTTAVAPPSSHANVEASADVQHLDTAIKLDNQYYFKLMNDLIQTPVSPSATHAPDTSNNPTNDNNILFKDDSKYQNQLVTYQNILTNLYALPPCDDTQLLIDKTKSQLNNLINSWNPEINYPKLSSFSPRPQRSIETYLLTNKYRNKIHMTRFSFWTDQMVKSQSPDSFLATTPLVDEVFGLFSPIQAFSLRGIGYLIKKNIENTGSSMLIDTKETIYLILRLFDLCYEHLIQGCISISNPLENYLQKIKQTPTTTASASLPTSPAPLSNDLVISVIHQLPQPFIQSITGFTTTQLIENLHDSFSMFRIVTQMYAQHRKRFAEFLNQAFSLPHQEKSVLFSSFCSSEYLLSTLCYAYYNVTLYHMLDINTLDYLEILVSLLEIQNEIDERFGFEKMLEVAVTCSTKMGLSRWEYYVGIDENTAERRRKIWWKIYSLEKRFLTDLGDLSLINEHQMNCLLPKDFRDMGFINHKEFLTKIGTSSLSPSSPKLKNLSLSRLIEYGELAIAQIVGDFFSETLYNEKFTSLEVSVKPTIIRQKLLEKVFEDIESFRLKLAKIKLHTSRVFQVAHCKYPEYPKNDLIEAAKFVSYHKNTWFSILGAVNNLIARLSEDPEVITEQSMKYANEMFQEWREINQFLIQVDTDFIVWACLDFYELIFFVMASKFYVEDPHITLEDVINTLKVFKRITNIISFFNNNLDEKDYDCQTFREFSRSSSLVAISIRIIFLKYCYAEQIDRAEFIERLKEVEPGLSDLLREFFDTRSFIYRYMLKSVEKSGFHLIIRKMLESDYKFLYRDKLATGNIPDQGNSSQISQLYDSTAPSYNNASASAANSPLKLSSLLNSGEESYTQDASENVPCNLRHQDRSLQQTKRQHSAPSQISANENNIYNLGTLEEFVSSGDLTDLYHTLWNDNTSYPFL
# Assay: PBM E-score (8-mer binding enrichment) (E-score (-0.5 to 0.5)); higher = stronger / more preferred TF binding
# Details: protein concentration: 200 nM; construct: GST-full length
# Method in brief: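 Using PURExpress in vitro transcription/translation, GST-tagged yeast transcription factors were made in full-length or DNA-binding-domain form. These were applied at about 100-200 nM to double-stranded universal all-10-mer Agilent arrays, and bound protein was detected with fluorescent anti-GST. Scans were normalised with masliner before the Universal PBM Analysis Suite assigned E-scores to ungapped eight-base words pooled with their reverse complements.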
row,Sequence,PBM E-score
1,CGGAATTA,0.43
2,ACAGTATC,-0.21
3,TCCTCGCA,-0.0258
4,AGTCGGAC,0.117
5,AATTCCGC,0.397
6,AATACGGA,0.351
7,ATAACGGC,0.135
8,ATGTTCCG,0.48
9,GCTTTAGA,-0.238
10,ACACTCCG,0.204
11,ATTTCCAC,0.131
12,GGCCGGCC,0.326
13,AACCAGAG,-0.12
14,ACATTCCT,-0.0606
15,CGCGGCGC,0.398
16,CAAATTGC,0.0819
17,ATGGTCCC,-0.0703
18,GGCAGCCA,0.0184
19,CCGATTCC,0.395
20,AGAGTAGC,-0.228
21,ACCCCCGG,0.17
22,AGCTCCCT,-0.178
23,GAGTAGCC,-0.153
24,CCAGAAGG,-0.0321
25,ACCGTTAG,-0.208

row,Sequence,PBM E-score
1,CTCGGATA,0.273
2,TCACCGGA,0.329
3,CCCGGCAC,0.154
4,ATCGCGGA,0.282
5,CCCGGGCA,0.375
6,ACAGAGCC,-0.128
7,GCCGGAAA,0.42
8,CAGCCGAA,0.0741
9,CGGGGATC,0.28
10,ATCAGCGG,0.364
11,CGCAACTA,0.0897
12,CGCGGTCC,0.384
13,AGGTCCGA,0.305
14,GCATCCTA,0.00911
15,CGGTCTTC,0.123
16,CTGGAAGC,-0.322
17,CCGGGGCC,0.367
18,CGGGATGA,0.369
19,AGACCGGA,0.254
20,ACAACGGT,-0.0457
21,ATGGATCA,-0.0186
22,GGGGGAAA,0.138
23,GGGAGATA,0.0536
24,ACTACGGA,0.362
25,CACTGGTC,-0.078

row,Sequence,PBM E-score
1,AGGAAGCC,-0.0295
2,GGGAAAAC,0.0253
3,ATTGCACC,-0.0754
4,CTCAAACC,-0.0558
5,GCCGGCGA,0.36
6,ACAGAAGT,-0.285
7,GAGGCGAA,0.0545
8,GACTAACC,-0.2
9,AGGAACAC,0.168
10,ACGGATAT,0.305
11,CTCCCGCA,0.145
12,CCGGCCGC,0.317
13,ACAGAGCT,-0.292
14,ATTCCTGC,0.221
15,CAGTCGGC,0.0494
16,CTCCGTTA,0.216
17,CTTCAGGC,-0.224
18,AAGGAACG,0.00917
19,GAGACCGA,0.0506
20,ACCGCGTA,0.174
21,CAACGGAG,0.307
22,GCCGCATA,0.237
23,CCCGTGGA,0.395
24,GACGGATA,0.251
25,CTGGAAGA,-0.108

row,Sequence,PBM E-score
1,ATAAGAGG,0.0703
2,GATACGGC,0.014
3,GAGGGTTA,-0.131
4,CTCGGAAG,0.39
5,ATATCCCC,0.0317
6,GCGTTGCC,0.126
7,GGGCCCAA,0.0863
8,GCCTTCCC,-0.1
9,CAGACGGG,0.103
10,CAGGAACG,-0.0257
11,AGCACAAA,0.12
12,CTTAGGGA,-0.353
13,CATTTCTC,0.0391
14,ACTCCGCG,0.397
15,ATGTCTGA,-0.106
16,ACATCTCG,-0.111
17,CAGGCACA,-0.171
18,ATGCGCGA,0.0846
19,CACGGAGA,0.372
20,GAGTGATC,0.0656
21,CCGGAGAG,0.363
22,CACCGTCA,0.00596
23,CCCGGGTC,0.426
24,GGATCCGA,0.399
25,ATTGGCGA,-0.2

row,Sequence,PBM E-score
1,GATCCATC,0.232
2,ATCGGATA,0.325
3,AAGGAATG,0.126
4,CTGGCGGA,0.131
5,TCGGTAGA,-0.027
6,GCACCGGC,0.146
7,GCCTGCCC,-0.0411
8,AGTGCAAC,-0.107
9,ATAACGGG,0.0143
10,AATCCGGC,0.302
11,AAAACTTC,-0.029
12,CGGCTAAA,0.183
13,ACAGCCCG,0.0226
14,ATAAATAC,0.176
15,AGCGGAAG,0.341
16,ACCCTCAA,-0.158
17,GGCTGTTA,0.0369
18,AAGGCCAG,-0.0965
19,ATGGAGCG,0.0393
20,CCGGGGTC,0.327
21,CCCATCCA,0.00501
22,GGATCGGA,0.359
23,ATCCCGAG,0.395
24,ATAACGCG,0.168
25,CGGGAAGC,0.282

row,Sequence,PBM E-score
1,CGTTCCAA,-0.0612
2,AACTAGAC,-0.106
3,AGCGGACT,-0.0134
4,AGAATACT,-0.121
5,TACCCGTA,0.0329
6,CGAGAGGC,-0.119
7,CCGGGTCA,0.349
8,CGACCATA,0.0144
9,AACACGGA,0.374
10,ACCGCGGG,0.472
11,GGGCATTA,-0.0343
12,AACGGGAG,0.179
13,GCGCGGCC,0.219
14,CCGGAAAA,0.44
15,ATAAGCAA,-0.128
16,TGGATAAA,0.103
17,AGCCGGAG,0.362
18,AGCATCGA,-0.0594
19,CCGGGATC,0.453
20,CCGTTCCA,0.207
21,ATCAGCGC,0.207
22,GCCGGAAC,0.476
23,GGTTCGGA,0.34
24,ACATGCGT,-0.265
25,AATTCCGT,0.449

row,Sequence,PBM E-score
1,TCCCGAAA,0.206
2,ACGGGATC,0.275
3,AGGCAGCA,-0.0599
4,AGCCGGTC,-0.0317
5,AGTTCTGG,-0.0246
6,CGGATATC,0.391
7,CTCCGAGA,0.274
8,CGGCGTAA,-0.0269
9,GGTAAAGA,-0.0497
10,ATCCCGTA,0.242
11,ACCGGCTC,0.122
12,CGCCTGCC,-0.0358
13,CGGCAGCA,0.109
14,CAAGGGCA,-0.0651
15,AGGGACAG,-0.3
16,CGGGAAAG,0.281
17,CGAACGGA,0.407
18,CTCCCGGC,0.368
19,ACTCGGAC,0.305
20,CGGGCGTA,0.0837
21,AGCCGGAC,0.345
22,ATATCCGA,0.346
